# Experimental data published in publication PMC7862700, “An all-to-all approach to the identification of sequence-specific readers for epigenetic DNA modifications on cytosine”.
# Columns and labels:
# Assay in all cases: DAPPL (digital affinity profiling via proximity ligation, sequencing); 10 mM Tris-HCl pH 7.5, 50 mM NaCl, 1 mM DTT, 4% glycerol, room temperature, 30 min; GST-TFs on glutathione beads, 16-mer random dsDNA library, 0.1% formaldehyde crosslink after washing; high values mean tight binding
# Details in all cases: protein: recombinant; tags: N-terminal GST; dsDNA, one strand shown
# ETV2 = target: T1, ETV2 (Homo sapiens, UniProt O00321 1-342)
# T1 sequence: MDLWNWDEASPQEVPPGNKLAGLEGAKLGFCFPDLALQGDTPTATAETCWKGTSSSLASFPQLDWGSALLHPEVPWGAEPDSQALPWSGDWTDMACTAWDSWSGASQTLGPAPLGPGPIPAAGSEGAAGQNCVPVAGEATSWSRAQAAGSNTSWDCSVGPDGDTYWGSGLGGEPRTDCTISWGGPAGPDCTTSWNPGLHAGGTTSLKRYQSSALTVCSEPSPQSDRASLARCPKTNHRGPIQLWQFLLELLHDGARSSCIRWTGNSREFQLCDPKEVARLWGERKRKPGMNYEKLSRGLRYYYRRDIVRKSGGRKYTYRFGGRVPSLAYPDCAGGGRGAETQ
# Summary of the method: (§1)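 Pools were built from human transcription factors expressed in yeast as GST fusions, captured on glutathione beads and DNA-barcoded, along with a tag-only sample. Incubation with 200 nmole of a 16-mer random double-stranded DNA library lasted 30 min at room temperature in Tris/NaCl/DTT/glycerol buffer, and was followed by washing, 0.1% formaldehyde crosslinking, proximity ligation, PCR amplification and Illumina NextSeq500 sequencing. Binding signal is the quotient of each hexamer's read frequency for a factor and its frequency for the tag-only sample.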
# ELF3 = target: T2, ELF3 (Homo sapiens, UniProt P78545 1-371)
# T2 sequence: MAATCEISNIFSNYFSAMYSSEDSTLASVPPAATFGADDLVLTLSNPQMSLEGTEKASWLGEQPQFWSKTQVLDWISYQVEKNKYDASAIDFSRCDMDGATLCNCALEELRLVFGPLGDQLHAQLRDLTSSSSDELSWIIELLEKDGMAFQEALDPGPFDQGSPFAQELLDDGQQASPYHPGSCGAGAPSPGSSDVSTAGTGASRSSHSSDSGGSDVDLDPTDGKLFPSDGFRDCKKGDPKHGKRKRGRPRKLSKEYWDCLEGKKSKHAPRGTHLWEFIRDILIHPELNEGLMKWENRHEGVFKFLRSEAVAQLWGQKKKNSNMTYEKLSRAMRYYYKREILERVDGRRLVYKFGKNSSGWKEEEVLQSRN
# Summary of the method: as §1
# ETV1 = ETV1 (Homo sapiens, UniProt P50549 1-477)
# Summary of the method: as §1
# ERF = target: T3, ERF (Homo sapiens, UniProt P50548 1-548)
# T3 sequence: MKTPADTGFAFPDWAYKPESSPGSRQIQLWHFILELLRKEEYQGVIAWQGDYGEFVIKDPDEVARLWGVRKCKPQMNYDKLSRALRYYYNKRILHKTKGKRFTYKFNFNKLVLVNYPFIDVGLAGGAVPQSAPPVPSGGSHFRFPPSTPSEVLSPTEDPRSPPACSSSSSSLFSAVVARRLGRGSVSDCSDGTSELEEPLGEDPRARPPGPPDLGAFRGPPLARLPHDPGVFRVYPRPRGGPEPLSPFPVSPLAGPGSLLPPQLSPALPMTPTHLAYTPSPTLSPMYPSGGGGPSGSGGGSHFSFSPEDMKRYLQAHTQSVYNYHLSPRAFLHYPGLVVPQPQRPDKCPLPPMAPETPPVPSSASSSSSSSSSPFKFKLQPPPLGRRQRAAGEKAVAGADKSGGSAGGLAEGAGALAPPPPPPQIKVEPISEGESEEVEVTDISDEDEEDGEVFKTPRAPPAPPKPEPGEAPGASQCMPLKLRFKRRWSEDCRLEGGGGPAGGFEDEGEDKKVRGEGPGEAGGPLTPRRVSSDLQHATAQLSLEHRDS
# Summary of the method: as §1
# ETV3L = target: T4, ETV3L (Homo sapiens, UniProt Q6ZN32 1-361)
# T4 sequence: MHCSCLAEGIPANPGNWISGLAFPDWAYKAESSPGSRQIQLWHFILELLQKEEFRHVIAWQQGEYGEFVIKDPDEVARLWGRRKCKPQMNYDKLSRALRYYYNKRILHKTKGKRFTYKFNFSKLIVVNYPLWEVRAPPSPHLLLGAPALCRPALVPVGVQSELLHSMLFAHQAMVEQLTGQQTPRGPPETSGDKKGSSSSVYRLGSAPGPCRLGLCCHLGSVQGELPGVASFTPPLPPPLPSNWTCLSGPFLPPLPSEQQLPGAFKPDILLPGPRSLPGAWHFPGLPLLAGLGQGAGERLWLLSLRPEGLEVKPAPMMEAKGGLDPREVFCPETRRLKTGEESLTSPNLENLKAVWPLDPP
# Summary of the method: as §1
# ETS2 = target: T5, ETS2 (Homo sapiens, UniProt P15036 1-469)
# T5 sequence: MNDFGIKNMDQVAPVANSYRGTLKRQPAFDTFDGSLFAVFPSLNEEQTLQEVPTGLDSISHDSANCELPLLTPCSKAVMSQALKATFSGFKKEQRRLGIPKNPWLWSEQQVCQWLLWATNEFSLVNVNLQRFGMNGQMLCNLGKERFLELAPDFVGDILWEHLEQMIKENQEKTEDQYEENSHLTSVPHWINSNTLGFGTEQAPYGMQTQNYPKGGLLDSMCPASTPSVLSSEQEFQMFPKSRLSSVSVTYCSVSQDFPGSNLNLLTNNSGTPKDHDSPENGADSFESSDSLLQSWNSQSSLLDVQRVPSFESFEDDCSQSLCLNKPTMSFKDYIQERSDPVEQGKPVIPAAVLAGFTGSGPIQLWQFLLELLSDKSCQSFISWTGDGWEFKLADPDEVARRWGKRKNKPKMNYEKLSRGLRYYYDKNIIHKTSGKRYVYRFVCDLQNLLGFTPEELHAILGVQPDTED
# Summary of the method: as §1
# SPDEF = target: T6, SPDEF (Homo sapiens, UniProt O95238 1-335)
# T6 sequence: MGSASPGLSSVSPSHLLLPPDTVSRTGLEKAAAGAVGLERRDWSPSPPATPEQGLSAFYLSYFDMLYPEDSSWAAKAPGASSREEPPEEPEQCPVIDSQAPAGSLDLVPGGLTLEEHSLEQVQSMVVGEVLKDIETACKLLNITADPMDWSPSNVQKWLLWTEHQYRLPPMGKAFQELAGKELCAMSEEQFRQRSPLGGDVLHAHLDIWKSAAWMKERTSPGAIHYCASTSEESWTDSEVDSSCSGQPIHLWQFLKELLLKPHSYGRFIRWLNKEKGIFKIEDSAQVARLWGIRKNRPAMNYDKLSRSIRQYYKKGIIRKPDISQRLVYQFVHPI
# Summary of the method: as §1
# ETV7 = target: T7, ETV7 (Homo sapiens, UniProt Q9Y603 1-341)
# T7 sequence: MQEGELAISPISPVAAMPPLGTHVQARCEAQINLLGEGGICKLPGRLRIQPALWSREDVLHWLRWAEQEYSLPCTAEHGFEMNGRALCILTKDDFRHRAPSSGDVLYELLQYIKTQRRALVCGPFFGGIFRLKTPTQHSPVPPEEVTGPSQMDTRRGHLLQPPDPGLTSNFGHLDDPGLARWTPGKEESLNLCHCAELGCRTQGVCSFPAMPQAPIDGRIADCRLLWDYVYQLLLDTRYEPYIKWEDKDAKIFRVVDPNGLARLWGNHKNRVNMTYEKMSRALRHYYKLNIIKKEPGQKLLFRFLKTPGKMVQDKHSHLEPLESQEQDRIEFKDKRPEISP
# Summary of the method: as §1
# ETV3 = target: T8, ETV3 (Homo sapiens, UniProt P41162-2 1-143)
# T8 sequence: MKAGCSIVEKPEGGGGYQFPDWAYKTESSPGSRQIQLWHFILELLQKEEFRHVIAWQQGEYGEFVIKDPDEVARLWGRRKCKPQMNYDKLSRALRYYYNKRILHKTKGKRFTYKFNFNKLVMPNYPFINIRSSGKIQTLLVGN
# Summary of the method: as §1
# ETV6 = ETV6 (Homo sapiens, UniProt P41212 1-452)
# Summary of the method: as §1
# Chain of ETV6 (P41212 whole entry): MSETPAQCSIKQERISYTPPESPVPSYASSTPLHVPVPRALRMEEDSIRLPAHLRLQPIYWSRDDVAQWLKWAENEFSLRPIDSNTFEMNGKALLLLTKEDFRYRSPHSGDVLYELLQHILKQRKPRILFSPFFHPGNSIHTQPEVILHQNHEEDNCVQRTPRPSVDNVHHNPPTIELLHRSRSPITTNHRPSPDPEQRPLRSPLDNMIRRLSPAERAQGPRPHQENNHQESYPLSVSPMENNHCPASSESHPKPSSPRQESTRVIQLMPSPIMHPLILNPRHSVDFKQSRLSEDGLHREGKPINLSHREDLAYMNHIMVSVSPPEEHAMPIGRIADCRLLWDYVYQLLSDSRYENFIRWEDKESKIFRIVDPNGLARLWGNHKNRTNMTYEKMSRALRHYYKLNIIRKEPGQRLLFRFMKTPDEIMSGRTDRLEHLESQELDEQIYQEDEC
# Chain of ETV1 (P50549 whole entry): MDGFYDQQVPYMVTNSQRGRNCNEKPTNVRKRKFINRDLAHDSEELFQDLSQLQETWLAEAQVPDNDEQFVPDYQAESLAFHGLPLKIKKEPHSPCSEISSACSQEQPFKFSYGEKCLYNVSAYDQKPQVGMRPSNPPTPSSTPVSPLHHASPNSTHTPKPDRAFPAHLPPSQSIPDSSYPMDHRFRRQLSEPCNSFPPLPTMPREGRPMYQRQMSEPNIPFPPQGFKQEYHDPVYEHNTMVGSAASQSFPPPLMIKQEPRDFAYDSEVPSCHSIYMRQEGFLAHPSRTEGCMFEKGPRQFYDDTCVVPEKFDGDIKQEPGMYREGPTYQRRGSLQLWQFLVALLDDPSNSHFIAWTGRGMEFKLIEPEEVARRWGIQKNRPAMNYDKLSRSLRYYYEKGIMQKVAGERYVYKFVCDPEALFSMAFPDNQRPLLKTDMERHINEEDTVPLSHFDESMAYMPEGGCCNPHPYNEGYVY
sequence,measurement,setting,value
CATGCA,binding signal,ETV2,"1.12 fold enrichment (6-mer frequency, TF over GST control)"
same,binding signal,ELF3,"1.16 fold enrichment (6-mer frequency, TF over GST control)"
same,binding signal,ETV1,"1.11 fold enrichment (6-mer frequency, TF over GST control)"
same,binding signal,ERF,"1.09 fold enrichment (6-mer frequency, TF over GST control)"
same,binding signal,ETV3L,"1.16 fold enrichment (6-mer frequency, TF over GST control)"
same,binding signal,ETS2,"1.06 fold enrichment (6-mer frequency, TF over GST control)"
same,binding signal,SPDEF,"1.13 fold enrichment (6-mer frequency, TF over GST control)"
same,binding signal,ETV7,"1.03 fold enrichment (6-mer frequency, TF over GST control)"
same,binding signal,ETV3,"1.05 fold enrichment (6-mer frequency, TF over GST control)"
same,binding signal,ETV6,"1.18 fold enrichment (6-mer frequency, TF over GST control)"
